The source of these data is PubChem BioAssay AID588453 (National Center for Advancing Translational Sciences (NCATS), 2011).

The whole screen tested about 390,000 compounds, of which about 4,000 (1%) were called active. About 4% were inconclusive and are not listed. Calls follow the shape of the dose curve; as a rule, active = well fitted inhibition curve with a large enough effect; inconclusive = small, poorly fitted or top-dose-only effect; inactive = no such curve, though single readings can be large or run the other way. The entries come from a sample that favours actives as a whole.
% is scaled to controls: 0 for no effect and ±100 for the full control effect; potency is read from the fitted curve at half-maximal effect.

Sequence of Thioredoxin reductase 1, cytoplasmic (Rattus norvegicus) (O89049 whole entry, looked up): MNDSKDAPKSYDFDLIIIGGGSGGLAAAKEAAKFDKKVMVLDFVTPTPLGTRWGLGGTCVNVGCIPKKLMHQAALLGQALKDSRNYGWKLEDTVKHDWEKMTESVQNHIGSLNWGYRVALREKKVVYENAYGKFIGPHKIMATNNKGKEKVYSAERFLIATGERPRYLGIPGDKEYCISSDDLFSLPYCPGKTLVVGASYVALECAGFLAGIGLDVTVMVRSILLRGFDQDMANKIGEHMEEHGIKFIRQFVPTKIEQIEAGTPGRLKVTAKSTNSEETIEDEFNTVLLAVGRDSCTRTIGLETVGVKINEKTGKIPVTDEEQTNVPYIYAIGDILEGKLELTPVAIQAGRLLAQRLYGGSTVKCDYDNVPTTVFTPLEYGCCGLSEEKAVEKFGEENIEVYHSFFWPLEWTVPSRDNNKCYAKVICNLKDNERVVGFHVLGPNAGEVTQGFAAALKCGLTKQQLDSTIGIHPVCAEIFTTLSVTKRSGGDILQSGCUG

The experiment addresses Thioredoxin reductase 1, cytoplasmic (Rattus norvegicus) (UniProt O89049). The experiment in a line: qHTS Assay for Inhibitors of Mammalian Selenoprotein Thioredoxin Reductase 1 (TrxR1): qHTS. Also: nearly all actives have a fitted effect of over 65% in size. To be noted: recombinant rTrxR1, NADPH fluorescence consumption, selenite substrate; series mostly up to 114 µM; activity change, negative = inhibition: at the top concentration. The gist of the method: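 Rat TrxR1 (90 nM in the dispensed reagent) was pre-reduced with 400 uM NADPH for 5 min at room temperature, then incubated with compound for 15 min. After 400 uM selenite was added, NADPH fluorescence (Ex 340/Em 450 nm) was followed for 8 min.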
Turning to `COc1cc(CNC(=O)c2cc3n(n2)CCCN(Cc2cccc(F)c2)C3=O)cc(OC)c1OC`, the “activity change, negative = inhibition” value is 10.6% [at 57.1 µM] (inactive).
Take `Cc1cccc(N2CCN(C(c3ccc(N(C)C)cc3)c3nnnn3C(C)(C)C)CC2)c1C` (configuration not stated): the Potency was 11.2 µM (active).
Regarding `COc1cc2ccccc2cc1C(=O)Nc1cccc(-c2nc3ccccc3o2)c1`, the “activity change, negative = inhibition” value is 19.9% (inactive).
The same measure, in the same setting: in the case of `CC(=O)Nc1ccc(S(=O)(=O)N2N=NC3C2C2CC4C3(CN(C(=O)OC(C)(C)C)S4(=O)=O)O2)cc1` (configuration not stated) it was -0.673% (inactive).
The same measure, in the same setting: in the case of `CCc1ccc(S(=O)(=O)c2nnn3c2nc(N2CCN(CC)CC2)c2sccc23)cc1` it was 27.1% (inactive).
Same read-out and setting: in the case of `O=C(COc1ccccc1)OCc1cc(=O)n2nc(-c3cccs3)sc2n1` it was 18% [at 57.1 µM] (inactive); in that of `COc1cccc(CNC(=O)CCc2nc(-c3ccc(C)cc3)no2)c1`, 7.09% (inactive); in that of `CCCCOc1ccc(C(=O)NO)cc1`, 16.9% (inactive).
As to `O=C(O)/C(=C/c1cccnc1)NC(=O)c1ccccc1`, the “activity change, negative = inhibition” value was -10.9% (inactive).
On the same count and under the same terms, in the case of `CCCC(NC(=O)c1ccco1)c1nc2ccccc2[nH]1` (configuration not stated) it was -19% (inactive); in that of `Cc1csc[n+]1CCC1CCCCC1`, 35.2% (inactive); in that of `COc1cccc(C2CC(c3ccccc3)=NN2S(=O)(=O)c2ccccc2)c1OC` (configuration not stated), 28.7% [at 57.1 µM] (inactive).
Same read-out and setting: in the case of `CC(C)C[C@H](NC(=O)[C@H](O)[C@H](N)Cc1ccccc1)C(=O)O` it was 18.1% [at 57.1 µM] (inactive); in that of `COc1cc(C(=O)N(Cc2ccc(C(C)C)cc2)C2CCS(=O)(=O)C2)cc(OC)c1OC` (configuration not stated), 1.01% (inactive).
On to `NS(=O)(=O)c1cccc(NC(=O)COC(=O)/C=C/c2ccco2)c1`, for which the “activity change, negative = inhibition” value is -45.1% (inactive).
With `CC1CCC2(CC1)N=C(c1ccccc1)C(=O)N2CC(=O)Nc1ccc(F)c(Cl)c1` (configuration not stated), the “activity change, negative = inhibition” value was -10.4% (inactive).
On to `Cc1nc2ccccn2c(=O)c1NC(=O)c1c(F)cccc1F`, for which the “activity change, negative = inhibition” value is 16.1% [at 57.1 µM] (inactive).
Still for that read-out and setting: as for `COc1ccc(-c2nc3nc(C)cc(C)n3c2Nc2c(C)cccc2C)cc1`, the figure is 5.66% (inactive).
Still for that read-out and setting: as for `COC(=O)c1cc(NC(=O)c2cnc(SC)nc2-c2ccccc2)cc(C(=O)OC)c1`, the figure is 7.82% [at 57.1 µM] (inactive).
For `CNC(=O)NC(=O)CSc1nnc(-c2ccc(F)cc2)n1CC1CCCO1` (configuration not stated), the “activity change, negative = inhibition” value was 22.1% [at 57.1 µM] (inactive).
As for `CCCCOC(=O)CNc1nnc(SCC(=O)OCC)[nH]c1=O`, the Potency was 11.2 µM (active).
With `C/C(=N/Nc1nc(-c2ccccc2)c(CC(=O)O)s1)c1ccccc1`, the Potency is 5.62 µM (active).
As for `Cc1ccc(-c2nc(CS(=O)CC(=O)N3CCN(c4ncccn4)CC3)c(C)o2)cc1` (configuration not stated), the Potency is 10 µM (active).
For `O=C1c2ccccc2C(=O)N1CCOc1ccc(F)cc1`, the “activity change, negative = inhibition” value is 17.5% (inactive).
Same read-out and setting: as for `Cn1c(SCC(=O)N2CCCC2)nnc1-c1cccs1`, the figure is -0.504% (inactive).
On to `COc1ccc(C(=O)C2CCCN(C(=O)c3ccc(OC)o3)C2)c(C)c1` (configuration not stated), for which the Potency is 39.8 µM (active).
For `CCCCC(O)(CCCC)C(=O)NN(C(=O)CCl)c1ccccc1`, the Potency is 10 µM (active).
Consider `O=C(NCc1ccccn1)[C@]1(C(F)(F)F)C[C@H](CCc2ccccc2)CCCO1`, for which the “activity change, negative = inhibition” value is 6.98% (inactive).
For the compound `O=S(=O)(NCCCN1CCOCC1)c1ccc(F)c(Cl)c1`, the “activity change, negative = inhibition” value was 12% (inactive).
With `CCOC(=O)c1scc(-c2ccc(C)cc2)c1S(=O)(=O)Nc1cc(C)ccc1C`, the “activity change, negative = inhibition” value is 18.8% [at 57.1 µM] (inactive).
Same read-out and setting: as for `COC(=O)c1ccccc1NC(=O)Cc1ccccc1OC`, the figure is -5.24% (inactive).
With `CCOC(=O)N1CCN(c2cc(C)c([N+](=O)[O-])cc2F)CC1`, the “activity change, negative = inhibition” value is 9.84% [at 57.1 µM] (inactive).
On the same count and under the same terms, in the case of `Cc1ccc(-c2nc(CS(=O)(=O)CC(=O)NCc3ccccc3Cl)c(C)o2)cc1` it was -6.56% (inactive).
The same measure, in the same setting: in the case of `CC1(C)C=Cc2c(ccc(C(=O)/C=C/c3ccccc3)c2O)O1` it was 6.58% (inactive); in that of `COc1cc(OC)cc(C(=O)NCCc2csc3nc(-c4ccccc4F)nn23)c1`, 6.74% [at 57.1 µM] (inactive); in that of `CCCSc1ncc(Cl)c(C(=O)Nc2c(C(=O)Nc3ccccc3)oc3ccccc23)n1`, 10% (inactive).
On the same count and under the same terms, in the case of `COc1ccc(Cl)cc1NC(=O)CCn1c(=O)c2cccn2c2ccccc21` it was 13.6% (inactive).
On to `Cc1ccc2c(c1)N(C(=O)CCC(=O)NCc1ccccc1F)CC(C)O2` (configuration not stated), for which the “activity change, negative = inhibition” value is 9.14% (inactive).
With `O=C(NCCCN1CCOCC1)c1ccccc1NS(=O)(=O)c1ccc(F)cc1`, the “activity change, negative = inhibition” value was 12.5% [at 57.1 µM] (inactive).
The same measure, in the same setting: in the case of `Cc1ccc(-n2c(=O)cc(N3CCN(Cc4ccccc4)CC3)[nH]c2=O)cc1` it was -31.5% (inactive).
`COc1ccc2cc(-c3[nH]ncc3CNCCn3nc(C)cc3C)ccc2c1`: the “activity change, negative = inhibition” value was 28.7% (inactive).
The same measure, in the same setting: as for `COc1cc(OC)c(OC)cc1/C=C1\C=Cc2ccccc21`, the figure is -6.02% (inactive).
As to `COc1ccc(N=C2C=CC(=O)O2)cc1`, the Potency is 10 µM (active).
With `O=C1[C@@H]2C(c3cccnc3)=NO[C@@H]2C(=O)N1c1ccc(Cl)cc1Cl`, the Potency is 70.8 µM (active).
`O=c1[nH]c2ccccc2n2c(-c3ccccc3)nnc12`: the Potency was 0.708 µM (active).
As to `COc1ccccc1NC(=O)c1oc2ccccc2c1NC(=O)COc1ccccc1OC`, the “activity change, negative = inhibition” value was 16.3% (inactive).
Same read-out and setting: as for `CCOc1ccccc1NC(=O)CCn1cnnn1`, the figure is -3.59% [at 57.1 µM] (inactive); as for `Brc1ccc2c(c1)NC(c1cccnc1)=NC(c1ccccc1)=N2`, 25% (inactive).
On the same count and under the same terms, in the case of `CC1CC(=NNC(=O)C2COc3ccccc3O2)CC(C)(C)C1` (configuration not stated) it was 18.3% (inactive).
`COc1ccc(/C=C(\NC(=O)c2ccc(OCC(C)C)cc2)C(=O)OCc2ccco2)cc1`: the “activity change, negative = inhibition” value is -27.7% (inactive).
Same read-out and setting: as for `COC(=O)c1c(NC(=O)CCCOc2ccccc2)sc2c1CCC(C)C2` (configuration not stated), the figure is 14.9% (inactive).
Still for that read-out and setting: in the case of `C=C1C=C(C(F)F)n2ncc(C(=O)NCCc3ccccc3OC)c2N1` it was 1.89% (inactive).
Turning to `Cc1ccc(SC(=O)COc2ccc(C)c(C)c2)cc1`, the Potency was 8.91 µM (active).
For the compound `O=[N+]([O-])c1cc(-c2nc(-c3ccccc3)no2)ccc1NCc1ccco1`, the “activity change, negative = inhibition” value is 17.5% (inactive).
On the same count and under the same terms, in the case of `COc1ccccc1/C=C/C(=O)OCC(=O)NC1CCCCCC1` it was 2.32% (inactive).
On the same count and under the same terms, in the case of `COc1ccc(Cl)cc1NC(=O)CSc1nc(-c2cccs2)cc(C(F)(F)F)n1` it was 15.6% (inactive); in that of `CC(=O)OCC(NC(=O)C(Cc1ccccc1)NC(=O)OC(C)(C)C)C1OC(n2ccc(=O)[nH]c2=O)C(OC(C)=O)C1OC(C)=O` (configuration not stated), 8.07% (inactive).
Regarding `C=CC1(C)CC(=O)C2(O)C(C)(O1)C(OC(C)=O)C(O)C1C(C)(C)CCC(O)C12C` (configuration not stated), the Potency result was “inactive”.
In the case of `C=CC(=O)Nc1ccc(Nc2ccnc(Nc3ccc(N4CCN(C)CC4)cc3)n2)cc1`, the Potency was 12.6 µM (active).
Turning to `Cc1ccccc1CN1C[C@@H]2C[C@@H](c3ccc4nsnc4c3)N3CCC[C@@]23C1=O`, the “activity change, negative = inhibition” value is -29.8% (inactive).
On the same count and under the same terms, in the case of `O=C(CSc1ccc(-c2cccs2)nn1)Nc1ccccc1F` it was 45.6% [at 57.1 µM] (inactive).
In the case of `C=C(C)C(=O)O[C@H]1C/C(C)=C\C(=O)/C=C(\C)[C@H](O)[C@@H]2OC(=O)C(=C)[C@@H]21`, the Potency was 39.8 µM (active).
